# Measurements: the supplement of paper PMC12282887
# ± gives the standard deviation of the averaged measurements.
# How the values were obtained:
# Assay in all cases: promoter activity interaction Z-score (Lux/OD deviation from empty-vector control); higher = stronger promoter induction by the compound
# [1] = tested on: E. coli BW25113 acrABp lux reporter
# Procedure, shortened: (§1)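 E. coli BW25113, as wild type or one of three single-gene deletion strains, carried low-copy luxCDABE promoter reporters and grew in 40 µl LB Lennox in 384-well plates at 37°C, with OD600 and luminescence read every 30 min for 12 h. Each compound was run at four 1:2 dilutions in biological duplicates, integration spanned 0–8 h for wild type and 1–9 h for deletion strains, and wells under 10% of the median growth value were dropped. The score is the Z-transformed residual of growth-normalised luminescence fitted against a control.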
# [2] = tested on: E. coli BW25113 micFp lux reporter
# Procedure, shortened: as §1
# [3] = tested on: E. coli BW25113 ompFp lux reporter
# Procedure, shortened: as §1
# [4] = tested on: E. coli BW25113 robp lux reporter
# Procedure, shortened: as §1
# [5] = tested on: E. coli BW25113 soxSp lux reporter
# Procedure, shortened: as §1
# [6] = tested on: E. coli BW25113 tolCp lux reporter
# Procedure, shortened: as §1
# [7] = 0.064 µg/ml, genetic background: wild type
# [8] = 0.064 µg/ml, genetic background: ΔmarA
# [9] = 0.064 µg/ml, genetic background: Δrob
# [10] = 0.064 µg/ml, genetic background: ΔsoxS
# [11] = 0.13 µg/ml, genetic background: wild type
# [12] = 0.13 µg/ml, genetic background: ΔmarA
# [13] = 0.13 µg/ml, genetic background: Δrob
# [14] = 0.13 µg/ml, genetic background: ΔsoxS
# [15] = 0.26 µg/ml, genetic background: wild type
# [16] = 0.26 µg/ml, genetic background: ΔmarA
# [17] = 0.26 µg/ml, genetic background: Δrob
# [18] = 0.26 µg/ml, genetic background: ΔsoxS
# [19] = 0.51 µg/ml, genetic background: wild type
# [20] = 0.28 µg/ml, genetic background: wild type
# [21] = 0.28 µg/ml, genetic background: ΔmarA
# [22] = 0.28 µg/ml, genetic background: Δrob
# [23] = 0.28 µg/ml, genetic background: ΔsoxS
# [24] = 0.56 µg/ml, genetic background: wild type
# [25] = 0.56 µg/ml, genetic background: ΔmarA
# [26] = 0.56 µg/ml, genetic background: Δrob
# [27] = 0.56 µg/ml, genetic background: ΔsoxS
# [28] = 1.1 µg/ml, genetic background: wild type
# [29] = 1.1 µg/ml, genetic background: ΔmarA
# [30] = 1.1 µg/ml, genetic background: Δrob
# [31] = 1.1 µg/ml, genetic background: ΔsoxS
# [32] = 2.2 µg/ml, genetic background: wild type
compound,measurement,setting,value
C[C@H]1c2cccc(O)c2C(=O)C2=C(O)[C@]3(O)C(=O)C(C(N)=O)=C(O)[C@@H](N(C)C)[C@@H]3[C@@H](O)[C@@H]21 [Doxycycline],promoter activity interaction Z-score,[1]; [7],0.468 ± 0.23
same,promoter activity interaction Z-score,[1]; [8],-0.101 ± 0.52
same,promoter activity interaction Z-score,[1]; [9],0.667 ± 0.18
same,promoter activity interaction Z-score,[1]; [10],0.902 ± 0.18
same,promoter activity interaction Z-score,[1]; [11],1.36 ± 0.11
same,promoter activity interaction Z-score,[1]; [12],0.0555 ± 0.26
same,promoter activity interaction Z-score,[1]; [13],2.17 ± 0.61
same,promoter activity interaction Z-score,[1]; [14],2.67 ± 1.3
same,promoter activity interaction Z-score,[1]; [15],3.4 ± 0.4
same,promoter activity interaction Z-score,[1]; [16],-0.561 ± 0.26
same,promoter activity interaction Z-score,[1]; [17],3.18 ± 0.3
same,promoter activity interaction Z-score,[1]; [18],3.94 ± 0.66
same,promoter activity interaction Z-score,[2]; [7],1.47 ± 0.83
same,promoter activity interaction Z-score,[2]; [8],0.45 ± 0.069
same,promoter activity interaction Z-score,[2]; [9],-0.0978 ± 0.028
same,promoter activity interaction Z-score,[2]; [10],0.831 ± 0.11
same,promoter activity interaction Z-score,[2]; [11],2.59 ± 0.24
same,promoter activity interaction Z-score,[2]; [12],0.672 ± 0.35
same,promoter activity interaction Z-score,[2]; [13],0.226 ± 0.065
same,promoter activity interaction Z-score,[2]; [14],2.53 ± 0.24
same,promoter activity interaction Z-score,[2]; [15],1.58 ± 0.61
same,promoter activity interaction Z-score,[2]; [16],1.02 ± 0.22
same,promoter activity interaction Z-score,[2]; [17],-0.177 ± 0.23
same,promoter activity interaction Z-score,[2]; [18],2.84 ± 1.2
same,promoter activity interaction Z-score,[2]; [19],-0.656 ± 0.6
same,promoter activity interaction Z-score,[3]; [7],2.17 ± 0.36
same,promoter activity interaction Z-score,[3]; [8],2.03 ± 0.54
same,promoter activity interaction Z-score,[3]; [9],2.36 ± 0.68
same,promoter activity interaction Z-score,[3]; [10],2.91 ± 0.58
same,promoter activity interaction Z-score,[3]; [11],2.54 ± 0.84
same,promoter activity interaction Z-score,[3]; [12],1.92 ± 0.47
same,promoter activity interaction Z-score,[3]; [13],2.05 ± 0.15
same,promoter activity interaction Z-score,[3]; [14],3.33 ± 0.7
same,promoter activity interaction Z-score,[3]; [15],0.914 ± 0.97
same,promoter activity interaction Z-score,[3]; [16],-0.13 ± 1.5
same,promoter activity interaction Z-score,[3]; [17],-1.55 ± 0.46
same,promoter activity interaction Z-score,[3]; [18],2.96 ± 1.1
same,promoter activity interaction Z-score,[4]; [7],0.541 ± 0.37
same,promoter activity interaction Z-score,[4]; [8],0.726 ± 0.57
same,promoter activity interaction Z-score,[4]; [9],0.325 ± 0.7
same,promoter activity interaction Z-score,[4]; [10],1.37 ± 0.15
same,promoter activity interaction Z-score,[4]; [11],-0.332 ± 0.71
same,promoter activity interaction Z-score,[4]; [12],-0.921 ± 0.38
same,promoter activity interaction Z-score,[4]; [13],-0.263 ± 1.5
same,promoter activity interaction Z-score,[4]; [14],0.43 ± 1.4
same,promoter activity interaction Z-score,[4]; [15],-1.3 ± 0.03
same,promoter activity interaction Z-score,[4]; [16],-1.65 ± 0.046
same,promoter activity interaction Z-score,[4]; [17],-2.35 ± 0.43
same,promoter activity interaction Z-score,[4]; [18],-1.67 ± 0.45
same,promoter activity interaction Z-score,[4]; [19],-0.891 ± 0.46
same,promoter activity interaction Z-score,[5]; [7],0.306 ± 0.015
same,promoter activity interaction Z-score,[5]; [8],0.57 ± 0.091
same,promoter activity interaction Z-score,[5]; [9],0.328 ± 0.17
same,promoter activity interaction Z-score,[5]; [10],0.664 ± 0.32
same,promoter activity interaction Z-score,[5]; [11],0.688 ± 0.29
same,promoter activity interaction Z-score,[5]; [12],0.899 ± 0.1
same,promoter activity interaction Z-score,[5]; [13],0.658 ± 0.49
same,promoter activity interaction Z-score,[5]; [14],1.87 ± 0.49
same,promoter activity interaction Z-score,[5]; [15],1.52 ± 0.49
same,promoter activity interaction Z-score,[5]; [16],2.111 ± 0.021
same,promoter activity interaction Z-score,[5]; [17],0.693 ± 0.49
same,promoter activity interaction Z-score,[5]; [18],2.44 ± 1
same,promoter activity interaction Z-score,[5]; [19],1.1 ± 0.16
same,promoter activity interaction Z-score,[6]; [7],0.271 ± 0.51
same,promoter activity interaction Z-score,[6]; [8],1.62 ± 0.076
same,promoter activity interaction Z-score,[6]; [9],-0.121 ± 0.96
same,promoter activity interaction Z-score,[6]; [10],0.793 ± 0.57
same,promoter activity interaction Z-score,[6]; [11],0.44 ± 0.19
same,promoter activity interaction Z-score,[6]; [12],0.772 ± 1.2
same,promoter activity interaction Z-score,[6]; [13],0.309 ± 0.4
same,promoter activity interaction Z-score,[6]; [14],2.09 ± 0.67
same,promoter activity interaction Z-score,[6]; [15],0.167 ± 0.028
same,promoter activity interaction Z-score,[6]; [16],0.714 ± 0.019
same,promoter activity interaction Z-score,[6]; [17],2.36 ± 3.6
same,promoter activity interaction Z-score,[6]; [18],2.12 ± 1
same,promoter activity interaction Z-score,[6]; [19],0.561 ± 1.1
CC[C@H]1OC(=O)[C@H](C)[C@@H](O[C@H]2C[C@@](C)(OC)[C@@H](O)[C@H](C)O2)[C@H](C)[C@@H](O[C@@H]2O[C@H](C)C[C@H](N(C)C)[C@H]2O)[C@](C)(O)C[C@@H](C)CN(C)[C@H](C)[C@@H](O)[C@]1(C)O [Azithromycin],promoter activity interaction Z-score,[1]; [20],0.612 ± 0.28
same,promoter activity interaction Z-score,[1]; [21],-0.667 ± 0.48
same,promoter activity interaction Z-score,[1]; [22],0.324 ± 0.28
same,promoter activity interaction Z-score,[1]; [23],0.489 ± 0.8
same,promoter activity interaction Z-score,[1]; [24],1.13 ± 0.12
same,promoter activity interaction Z-score,[1]; [25],0.048 ± 0.66
same,promoter activity interaction Z-score,[1]; [26],2.23 ± 0.08
same,promoter activity interaction Z-score,[1]; [27],3.66 ± 1.6
same,promoter activity interaction Z-score,[1]; [28],4.08 ± 1
same,promoter activity interaction Z-score,[1]; [29],6.35 ± 6.2
same,promoter activity interaction Z-score,[1]; [30],3.65 ± 1.2
same,promoter activity interaction Z-score,[1]; [31],4.28 ± 1.8
same,promoter activity interaction Z-score,[1]; [32],7.14 ± 1.1
same,promoter activity interaction Z-score,[2]; [20],0.698 ± 0.19
same,promoter activity interaction Z-score,[2]; [21],-0.163 ± 0.0028
same,promoter activity interaction Z-score,[2]; [22],0.125 ± 0.087
same,promoter activity interaction Z-score,[2]; [23],0.248 ± 0.093
same,promoter activity interaction Z-score,[2]; [24],0.273 ± 0.86
same,promoter activity interaction Z-score,[2]; [25],-0.14 ± 0.018
same,promoter activity interaction Z-score,[2]; [26],0.558 ± 0.35
same,promoter activity interaction Z-score,[2]; [27],-0.483 ± 0.018
same,promoter activity interaction Z-score,[2]; [28],-0.839 ± 0.87
same,promoter activity interaction Z-score,[2]; [29],-0.439 ± 0.056
same,promoter activity interaction Z-score,[2]; [30],0.39 ± 0.33
same,promoter activity interaction Z-score,[2]; [31],-0.925 ± 0.18
same,promoter activity interaction Z-score,[2]; [32],-1.39
same,promoter activity interaction Z-score,[3]; [20],0.438 ± 0.0074
same,promoter activity interaction Z-score,[3]; [21],-0.225 ± 0.85
same,promoter activity interaction Z-score,[3]; [22],0.663 ± 0.29
same,promoter activity interaction Z-score,[3]; [23],0.266 ± 1.3
same,promoter activity interaction Z-score,[3]; [24],1.95 ± 0.52
same,promoter activity interaction Z-score,[3]; [25],1.13 ± 0.094
same,promoter activity interaction Z-score,[3]; [26],3.25 ± 1.9
same,promoter activity interaction Z-score,[3]; [27],2.77 ± 0.12
same,promoter activity interaction Z-score,[3]; [28],0.0139 ± 0.62
same,promoter activity interaction Z-score,[3]; [29],0.739 ± 3.3
same,promoter activity interaction Z-score,[3]; [30],-0.756 ± 0.22
same,promoter activity interaction Z-score,[3]; [31],3.18 ± 1.5
same,promoter activity interaction Z-score,[4]; [20],-0.606 ± 0.46
same,promoter activity interaction Z-score,[4]; [21],-2.26 ± 0.22
same,promoter activity interaction Z-score,[4]; [22],-1.42 ± 0.052
same,promoter activity interaction Z-score,[4]; [23],-1.11 ± 0.5
same,promoter activity interaction Z-score,[4]; [24],-1.97 ± 0.83
same,promoter activity interaction Z-score,[4]; [25],-2.42 ± 0.28
same,promoter activity interaction Z-score,[4]; [26],-1.4 ± 0.26
same,promoter activity interaction Z-score,[4]; [27],-1.99 ± 0.19
same,promoter activity interaction Z-score,[4]; [28],-3.21 ± 1
same,promoter activity interaction Z-score,[4]; [29],-3.49 ± 0.67
same,promoter activity interaction Z-score,[4]; [30],-2.09 ± 0.15
same,promoter activity interaction Z-score,[4]; [31],-2.73 ± 0.21
same,promoter activity interaction Z-score,[4]; [32],-3.03
same,promoter activity interaction Z-score,[5]; [20],0.146 ± 0.018
same,promoter activity interaction Z-score,[5]; [21],-0.132 ± 0.027
same,promoter activity interaction Z-score,[5]; [22],0.101 ± 0.33
same,promoter activity interaction Z-score,[5]; [23],0.569 ± 0.9
same,promoter activity interaction Z-score,[5]; [24],0.342 ± 0.019
same,promoter activity interaction Z-score,[5]; [25],-0.134 ± 0.052
same,promoter activity interaction Z-score,[5]; [26],0.401 ± 0.02
same,promoter activity interaction Z-score,[5]; [27],1.917 ± 0.018
same,promoter activity interaction Z-score,[5]; [28],2.27 ± 0.33
same,promoter activity interaction Z-score,[5]; [29],1.16 ± 0.1
same,promoter activity interaction Z-score,[5]; [30],1.69 ± 0.21
same,promoter activity interaction Z-score,[5]; [31],2.06 ± 0.22
same,promoter activity interaction Z-score,[5]; [32],2.59 ± 1.8
same,promoter activity interaction Z-score,[6]; [20],1.23 ± 0.81
same,promoter activity interaction Z-score,[6]; [21],0.138 ± 0.034
same,promoter activity interaction Z-score,[6]; [22],0.66 ± 0.69
same,promoter activity interaction Z-score,[6]; [23],2.05 ± 0.54
same,promoter activity interaction Z-score,[6]; [24],1.21 ± 1.3
same,promoter activity interaction Z-score,[6]; [25],0.283 ± 0.058
same,promoter activity interaction Z-score,[6]; [26],1.89 ± 0.14
same,promoter activity interaction Z-score,[6]; [27],2.57 ± 1.3
same,promoter activity interaction Z-score,[6]; [28],3.44 ± 0.47
same,promoter activity interaction Z-score,[6]; [29],1.58 ± 1.8
same,promoter activity interaction Z-score,[6]; [30],4.99 ± 0.58
same,promoter activity interaction Z-score,[6]; [31],4.53 ± 2
same,promoter activity interaction Z-score,[6]; [32],5.2 ± 2.8
